9 compounds from PubChem BioAssay (NCATS) can be followed below.

Results filed as inconclusive are left out. Active and inactive are the calls of the source. Unless noted, the call rests on the fitted dose curve; in most records, active means well fitted curve in the direction sought with a large enough effect; inconclusive means small, poorly fitted or top-dose-only effect, or another doubt; inactive means no such curve, though single readings can be large; an effect the other way counts as inactive or inconclusive.

A short description of test [1]: qHTS for differential inhibitors of proliferation of Plasmodium falciparum line HB3 (AID 1886).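 Further: parasites grown with compound for 72 h before SYBR Green readout.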 Further: potency means the concentration at half of the fitted maximal effect. As to conditions: Potency: Plasmodium falciparum HB3 proliferation inhibition. On the technique in general: In qHTS, concentration-response curves come from the screen itself.
The nature of test [2]: qHTS Assay for Modulators of Human Peripheral Myelin Protein 22 (PMP22) Expression/Activity (AID 1967; active means well fitted curve in the direction sought with a large enough effect in the signal ratio; the % refers to the signal ratio). The essentials: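 MSC80 mouse Schwann cells stably carrying Pmp22 promoter–green click beetle luciferase plus EF-alpha–red luciferase control were dosed for 24h at 37 °C. Dual-colour luminescence was filter-overlap corrected; %Activity came from green/red ratio versus untreated cells.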

The target of test [3] is Ferritin light chain (Equus caballus) (UniProt P02791). The test is described as follows: qHTS Validation Assay for Identification of Novel General Anesthetics (AID 2323). Further: series mostly up to about 77 µM. The essentials: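 Competitive displacement of profluorescent 1-aminoanthracene (1-AMA, 50% saturated solution in PBS) from 10 uM horse-spleen apoferritin. Compounds incubated 10 min at room temperature; fluorescence read at 380 nm excitation/535 nm emission, normalized to free 1-AMA and complex, fitted with four-parameter Hill equation.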

Test [4] concerns the target ATP-dependent DNA helicase Q1 (Homo sapiens) (UniProt P46063). Description: qHTS Validation Assay for Inhibitors of RecQ-Like Dna Helicase 1 (RECQ1) (AID 2353). The essentials: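 50 nM RECQ1T1 preincubated 15 min with compound in Tris pH 8.0 buffer with MgCl2, DTT, Tween-20 and 2.5 ug/ml poly(dI-dC); started with 200 nM TAMRA/BHQ-2 forked duplex and 2 mM ATP. Unwinding read as fluorescence (525/598 nm), two reads 2 h apart.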

Test [5] deals with RecQ-like DNA helicase BLM (Homo sapiens) (UniProt P54132). The test is described as follows: qHTS Validation Assay for Inhibitors of Bloom's syndrome helicase (BLM) (AID 2364). The essentials: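 50 nM BLM preincubated 15 min at room temperature with compound in pH 8.0 Tris buffer containing 2.5 ug/ml poly(dI-dC); started with 200 nM TAMRA/BHQ-2 forked duplex and 2 mM ATP (final). Unwinding read as TAMRA fluorescence increase, two reads 2 h apart.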

A short description of test [6]: Cytometric Cell-Based qHTS for Inhibitors of the mTORC1 Signaling Pathway in MEF (Tsc2-/-, p53-/-) Cells (AID 2660).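 Further: percent of cells above a phospho-rpS6 to PI ratio cutoff in each well; series mostly up to about 38 µM.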 The essentials:
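Percent of cells positive for normalized phospho-S6 staining is reported, with the cutoff set from rapamycin (7.5 nM) versus DMSO wells. Tsc2-/-, p53-/- MEFs received compound for 24 hrs.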

Test [7] is described as follows: High Content Imaging Cell-Based qHTS for Inhibitors of the mTORC1 Signaling Pathway in MEF Cells (AID 2667).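 Further: Tsc2-/- p53-/- MEFs stably re-expressing wild-type Tsc2 exposed 24 h; series mostly up to about 38 µM.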 The essentials: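 WT MEFs (Tsc2-/-, p53-/- re-expressing Tsc2), in DMEM + 10% FBS, were treated with compound for 24 h at 37 C. Cells were then fixed and stained for phospho-rpS6 Ser235/236 with propidium iodide as cell count. Values are % positive cells, with thresholds set against rapamycin-treated cells.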

Test [8] can be described thus: Cytometry Cell-Based qHTS for Inhibitors of the mTORC1 Signaling Pathway in MEF cells (AID 2668).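 Further: Tsc2-/- p53-/- mouse embryonic fibroblasts stably re-expressing wild-type Tsc2; percent cells positive for phospho-rpS6 Ser235/236 relative to propidium iodide stain; series mostly up to about 38 µM.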 The method in brief: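 WT MEFs (Tsc2-/-, p53-/- stably re-expressing WT Tsc2) in DMEM + 10% FBS received compounds 24 hrs after plating, for 24 hrs at 37 degree Celsius. Fixed cells stained with Alexa-488 anti-phospho-rpS6 Ser235/236 and propidium iodide; laser-scanning cytometry read-out.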

The nature of test [9]: Validation screen for inhibitors of Lassa infection (AID 463096; calls by dose curve).
A short description of test [10]: Validation screen for small molecules that induce DNA re-replication in MCF 10A normal breast cells (AID 463097). Further: nearly all actives have a fitted effect of over 60% in size. The method in brief:
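Readout: Hoechst nuclear fluorescence intensity, 405 ex / 500-530 em, by scanning plate imager; re-replication scored as increase in nuclei with elevated DNA content. Cells exposed to compound 48 hr, 37 C, 5% CO2 beforehand.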

For test [11], the target named is Ubiquitin carboxyl-terminal hydrolase 2 (Homo sapiens) (UniProt O75604). Description: qHTS Validation Assay for Inhibitors of Ubiquitin-specific Protease USP2a Using CHOP2 as the Reporter (AID 463106). The essentials: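 USP2 core (10 nM final) was preincubated with compound 30 min at RT in pH 8.0 Tris/CaCl2/beta-ME/CHAPS buffer. Ub-CHOP2 and reporter substrate (25 nM final each) were then added, with fluorescence (Ex 485/Em 531) read after 60 min. Data were normalized to NEM full inhibition and fitted to concentration-response curves.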

The target of test [12] is DNA polymerase III PolC-type (Bacillus subtilis (strain 168)) (UniProt P13267). Description: qHTS Validation Assay for the Inhibitors of DNA Replication in Gram-Positive Bacteria (AID 485295).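 Further: PicoGreen fluorescence of double-stranded DNA made on primed circular M13 template; series mostly up to about 57 µM.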 The essentials:
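Reconstituted B. subtilis holoenzyme (Pol III, beta clamp, SSB, primase) was preincubated with compound at room temperature, then given single-stranded circular M13Gori plus dNTPs and NTPs. EDTA-containing PicoGreen stopped the reaction, and dsDNA product was read by fluorescence.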

Test [13] concerns the target Tumor susceptibility gene 101 protein (Homo sapiens) (UniProt Q99816). Description: qHTS Validation Assay for Iinhibitors of HIV-1 Budding by Blocking the Interaction of PTAP/TSG101 (AID 485342; calls by dose curve). The method in brief: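 Tsg101 binding domain (10 uM final) in pH 7.5 HEPES/NaCl/Tween 20/EDTA/TCEP buffer was mixed with pin-transferred compounds, then FITC-labeled PTAP peptide (50 nM final) was added; after 20 min at r.t., fluorescence polarization was read.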

A short description of test [14]: qHTS Validation Assay to Find Inhibitors of Chronic Active B-Cell Receptor Signaling (AID 485345; active means well fitted curve in the direction sought with a large enough effect in the main read-out, with a control signal flat, not every such curve was filed as active). The essentials:
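TMD8 ABC-DLBCL cells stably carrying doxycycline-inducible IkappaBalpha–green luciferase fusion plus unfused red luciferase; compounds 46 uM to 3 nM, 4 h at 37C with doxycycline. Corrected green/red luminescence ratio normalized to 10 uM MG-132 and basal cell wells; curves fitted.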

For test [15], the target named is Beta-2 adrenergic receptor (Homo sapiens) (UniProt P07550). The test is described as follows: qHTS validation assay of beta-arrestin-biased ligands of beta2-adrenergic receptor (AID 485366). The essentials:
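Luminescence from a tTA-responsive luciferase, induced when recombinant beta-arrestin is recruited to recombinant beta2-AR, served as the agonism signal. Cells were exposed to compound for 18 hr at 37 degrees C; titrations spanned up to 46 microM.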

The target of test [16] is ATP-dependent 6-phosphofructokinase (Trypanosoma brucei brucei) (UniProt O15648). The test is described as follows: qHTS Validation Assay to Find Inhibitors of T. brucei phosphofructokinase (AID 485368). Further: potency means the concentration at half of the fitted maximal effect. The essentials: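 Activity was normalized between 1x (1.25 nM) PFK wells as no inhibition and enzyme-free wells as full inhibition, from luminescence after ADP-Glo detection of ADP made from 0.5 mM F6P and 0.1 mM ATP over 45 min.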

A short description of test [17]: High Content Imaging Cell-Based qHTS for Inhibitors of the mTORC1 Signaling Pathway in MEF (Tsc2-/-, p53-/-) Cells (AID 2666).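 Further: percent of cells scored positive for phospho-rpS6 Ser235/236 immunostaining by imaging.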 The method in brief:
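Phospho-rpS6 (Ser235/236) immunofluorescence, normalized and scored as % positive cells using rapamycin and DMSO controls, was read in empty-vector Tsc2-/-, p53-/- MEFs after 24 h compound exposure at 37 C; propidium iodide counted cells.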

Chain of ATP-dependent 6-phosphofructokinase (Trypanosoma brucei brucei) (O15648 whole entry, looked up): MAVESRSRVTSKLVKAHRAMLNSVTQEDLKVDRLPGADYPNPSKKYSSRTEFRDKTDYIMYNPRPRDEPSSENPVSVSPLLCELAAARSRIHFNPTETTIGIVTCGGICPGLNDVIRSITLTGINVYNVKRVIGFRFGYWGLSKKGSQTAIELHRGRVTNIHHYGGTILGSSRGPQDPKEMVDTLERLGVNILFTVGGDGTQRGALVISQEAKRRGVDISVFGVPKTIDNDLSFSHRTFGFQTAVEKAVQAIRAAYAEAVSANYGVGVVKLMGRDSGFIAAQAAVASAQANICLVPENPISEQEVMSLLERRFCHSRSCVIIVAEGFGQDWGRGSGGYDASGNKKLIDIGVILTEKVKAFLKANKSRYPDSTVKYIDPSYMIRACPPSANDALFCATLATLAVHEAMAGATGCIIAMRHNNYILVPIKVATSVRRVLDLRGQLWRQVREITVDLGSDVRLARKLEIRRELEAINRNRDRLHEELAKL
Chain of DNA polymerase III PolC-type (Bacillus subtilis (strain 168)) (P13267 whole entry, looked up): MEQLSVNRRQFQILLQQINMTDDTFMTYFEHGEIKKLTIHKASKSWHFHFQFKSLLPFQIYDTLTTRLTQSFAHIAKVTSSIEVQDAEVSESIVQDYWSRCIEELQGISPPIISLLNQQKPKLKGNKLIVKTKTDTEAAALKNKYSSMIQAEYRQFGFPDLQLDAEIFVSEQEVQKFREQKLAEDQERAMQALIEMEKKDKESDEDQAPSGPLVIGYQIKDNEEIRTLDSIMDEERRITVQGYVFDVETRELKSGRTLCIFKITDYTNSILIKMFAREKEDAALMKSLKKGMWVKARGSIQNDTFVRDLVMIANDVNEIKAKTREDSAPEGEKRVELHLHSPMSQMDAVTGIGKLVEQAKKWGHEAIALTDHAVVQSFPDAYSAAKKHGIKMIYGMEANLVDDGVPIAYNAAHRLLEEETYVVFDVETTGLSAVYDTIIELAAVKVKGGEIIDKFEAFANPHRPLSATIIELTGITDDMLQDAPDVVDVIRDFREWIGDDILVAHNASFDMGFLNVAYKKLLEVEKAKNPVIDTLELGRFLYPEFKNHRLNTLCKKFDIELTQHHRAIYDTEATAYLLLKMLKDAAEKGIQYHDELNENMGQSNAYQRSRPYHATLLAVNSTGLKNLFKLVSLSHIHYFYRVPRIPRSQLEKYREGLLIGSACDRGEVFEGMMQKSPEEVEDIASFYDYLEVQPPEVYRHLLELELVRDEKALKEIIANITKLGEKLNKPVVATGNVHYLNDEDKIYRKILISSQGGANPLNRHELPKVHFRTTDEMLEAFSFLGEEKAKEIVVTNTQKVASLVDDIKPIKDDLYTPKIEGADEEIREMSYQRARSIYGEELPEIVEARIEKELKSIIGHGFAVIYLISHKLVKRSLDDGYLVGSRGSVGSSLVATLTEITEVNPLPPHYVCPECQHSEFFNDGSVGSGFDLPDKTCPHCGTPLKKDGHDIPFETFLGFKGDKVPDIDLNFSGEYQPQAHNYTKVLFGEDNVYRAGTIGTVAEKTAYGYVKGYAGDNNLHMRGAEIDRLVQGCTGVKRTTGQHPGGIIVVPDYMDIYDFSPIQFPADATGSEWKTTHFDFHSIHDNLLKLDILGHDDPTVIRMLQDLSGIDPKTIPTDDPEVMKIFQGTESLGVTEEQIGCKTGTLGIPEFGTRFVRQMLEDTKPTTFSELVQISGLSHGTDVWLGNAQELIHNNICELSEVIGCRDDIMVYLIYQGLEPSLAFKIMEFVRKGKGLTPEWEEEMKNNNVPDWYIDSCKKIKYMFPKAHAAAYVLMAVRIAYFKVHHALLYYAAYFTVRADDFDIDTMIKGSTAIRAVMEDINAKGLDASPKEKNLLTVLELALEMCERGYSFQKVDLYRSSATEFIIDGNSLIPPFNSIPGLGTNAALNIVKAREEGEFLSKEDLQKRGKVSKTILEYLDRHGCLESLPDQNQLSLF
Chain of ATP-dependent DNA helicase Q1 (Homo sapiens) (P46063 whole entry, looked up): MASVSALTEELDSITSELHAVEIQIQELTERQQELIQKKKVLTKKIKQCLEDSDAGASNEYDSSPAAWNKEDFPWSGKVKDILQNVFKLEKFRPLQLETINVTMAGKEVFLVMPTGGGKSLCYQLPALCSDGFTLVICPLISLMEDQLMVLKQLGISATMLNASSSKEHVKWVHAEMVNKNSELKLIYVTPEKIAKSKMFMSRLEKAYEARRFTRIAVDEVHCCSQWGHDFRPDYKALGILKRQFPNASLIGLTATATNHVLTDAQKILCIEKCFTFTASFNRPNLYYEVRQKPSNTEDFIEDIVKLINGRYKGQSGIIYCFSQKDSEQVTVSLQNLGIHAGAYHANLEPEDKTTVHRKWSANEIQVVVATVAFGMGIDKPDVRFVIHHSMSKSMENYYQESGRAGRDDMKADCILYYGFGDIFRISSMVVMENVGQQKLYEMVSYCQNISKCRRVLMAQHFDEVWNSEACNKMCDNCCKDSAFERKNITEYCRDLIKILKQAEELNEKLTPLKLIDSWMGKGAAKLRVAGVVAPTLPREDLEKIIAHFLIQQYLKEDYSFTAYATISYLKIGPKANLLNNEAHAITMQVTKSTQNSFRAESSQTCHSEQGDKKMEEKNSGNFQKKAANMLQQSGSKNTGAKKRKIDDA
Chain of Beta-2 adrenergic receptor (Homo sapiens) (P07550 whole entry, looked up): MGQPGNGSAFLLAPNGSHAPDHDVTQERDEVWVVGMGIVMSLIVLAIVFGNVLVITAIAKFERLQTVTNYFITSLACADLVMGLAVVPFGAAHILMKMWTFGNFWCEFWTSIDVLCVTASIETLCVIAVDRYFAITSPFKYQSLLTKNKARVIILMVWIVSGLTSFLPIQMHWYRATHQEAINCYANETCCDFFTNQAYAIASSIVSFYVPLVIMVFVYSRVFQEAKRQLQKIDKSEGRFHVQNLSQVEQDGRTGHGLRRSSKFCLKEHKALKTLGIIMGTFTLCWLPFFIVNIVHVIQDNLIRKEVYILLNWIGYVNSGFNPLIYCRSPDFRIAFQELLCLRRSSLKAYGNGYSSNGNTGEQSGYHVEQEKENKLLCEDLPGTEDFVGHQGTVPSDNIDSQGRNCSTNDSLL
Chain of RecQ-like DNA helicase BLM (Homo sapiens) (P54132 whole entry, looked up): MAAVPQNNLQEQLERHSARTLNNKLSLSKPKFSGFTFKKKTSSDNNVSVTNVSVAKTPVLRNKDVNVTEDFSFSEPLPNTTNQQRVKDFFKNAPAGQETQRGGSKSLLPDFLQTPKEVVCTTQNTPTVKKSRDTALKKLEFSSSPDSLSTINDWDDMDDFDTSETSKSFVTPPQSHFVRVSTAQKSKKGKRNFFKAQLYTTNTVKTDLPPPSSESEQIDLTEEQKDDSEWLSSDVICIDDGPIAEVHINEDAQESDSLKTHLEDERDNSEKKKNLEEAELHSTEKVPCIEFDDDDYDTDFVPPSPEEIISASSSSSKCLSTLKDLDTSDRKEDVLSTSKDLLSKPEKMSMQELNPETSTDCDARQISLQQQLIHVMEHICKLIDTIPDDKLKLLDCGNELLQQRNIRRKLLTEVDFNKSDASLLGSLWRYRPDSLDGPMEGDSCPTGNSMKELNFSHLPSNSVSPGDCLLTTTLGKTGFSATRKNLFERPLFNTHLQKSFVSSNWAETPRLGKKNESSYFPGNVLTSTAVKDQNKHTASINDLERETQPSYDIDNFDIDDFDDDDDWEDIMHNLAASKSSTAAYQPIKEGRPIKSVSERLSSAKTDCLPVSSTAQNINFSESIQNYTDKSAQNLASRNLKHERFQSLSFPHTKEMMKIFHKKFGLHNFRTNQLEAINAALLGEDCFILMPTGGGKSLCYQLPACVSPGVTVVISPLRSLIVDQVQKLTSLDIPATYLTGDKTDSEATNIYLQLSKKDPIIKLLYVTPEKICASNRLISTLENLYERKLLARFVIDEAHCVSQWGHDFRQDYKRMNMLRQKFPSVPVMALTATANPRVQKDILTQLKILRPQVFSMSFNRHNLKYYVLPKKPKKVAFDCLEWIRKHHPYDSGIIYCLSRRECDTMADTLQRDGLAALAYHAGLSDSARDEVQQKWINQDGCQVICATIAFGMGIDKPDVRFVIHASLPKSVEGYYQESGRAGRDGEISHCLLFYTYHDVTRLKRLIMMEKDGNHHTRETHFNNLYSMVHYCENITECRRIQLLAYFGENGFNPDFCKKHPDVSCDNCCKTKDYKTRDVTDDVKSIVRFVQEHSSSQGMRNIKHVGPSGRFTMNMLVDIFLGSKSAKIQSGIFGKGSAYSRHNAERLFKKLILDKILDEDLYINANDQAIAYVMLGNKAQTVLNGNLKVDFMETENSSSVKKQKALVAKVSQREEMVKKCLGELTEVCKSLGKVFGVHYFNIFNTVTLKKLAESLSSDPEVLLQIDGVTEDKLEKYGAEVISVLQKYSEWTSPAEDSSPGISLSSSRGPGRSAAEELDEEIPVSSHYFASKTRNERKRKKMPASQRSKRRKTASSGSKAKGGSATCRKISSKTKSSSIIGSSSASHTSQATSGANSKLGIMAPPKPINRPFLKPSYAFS
Chain of Ubiquitin carboxyl-terminal hydrolase 2 (Homo sapiens) (O75604 whole entry, looked up): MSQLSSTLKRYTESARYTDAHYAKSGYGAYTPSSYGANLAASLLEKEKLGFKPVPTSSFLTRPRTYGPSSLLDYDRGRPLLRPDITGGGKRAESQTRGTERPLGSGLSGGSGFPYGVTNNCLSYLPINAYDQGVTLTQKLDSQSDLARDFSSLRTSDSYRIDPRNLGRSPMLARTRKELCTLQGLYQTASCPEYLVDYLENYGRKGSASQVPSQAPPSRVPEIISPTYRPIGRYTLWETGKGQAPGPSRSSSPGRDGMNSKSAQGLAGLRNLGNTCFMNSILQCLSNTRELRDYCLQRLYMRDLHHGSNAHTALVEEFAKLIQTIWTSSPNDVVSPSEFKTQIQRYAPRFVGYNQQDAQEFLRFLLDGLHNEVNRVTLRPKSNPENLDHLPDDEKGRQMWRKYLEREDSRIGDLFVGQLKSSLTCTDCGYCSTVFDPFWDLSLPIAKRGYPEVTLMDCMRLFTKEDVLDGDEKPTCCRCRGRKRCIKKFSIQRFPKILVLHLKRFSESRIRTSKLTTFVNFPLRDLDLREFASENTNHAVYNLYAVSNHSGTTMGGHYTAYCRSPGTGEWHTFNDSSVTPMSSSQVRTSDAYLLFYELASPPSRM

In the case of `c1ccc2cc(CC3=NCCN3)ccc2c1`, the Potency result in test [1], in test [4], in [5], in [6], in test [7] and in [8] was “inactive” each time. For the same compound, the Potency entry in [9], in test [10], in [11], in test [12], in [14] and in [16] was “inactive” in each case. Moreover, the result in test [2], in test [3], in [13] and in test [15] was inactive.

In the case of `C[N+](C)(C)CCOC(=O)CBr`, the Potency result in test [1], in test [4], in [5], in test [6], in test [17] and in [7] was “inactive” each time. Also, the Potency result in [8], in test [9], in test [10], in test [11], in test [12] and in [14] was “inactive” throughout. For the same compound, the Potency entry in test [16] is “inactive”. Also, the compound was classed as inactive in [2], in test [3], in test [13] and in test [15].

Turning to `C=CCN1CC[C@]23c4c5ccc(O)c4O[C@H]2/C(=N/NC(=O)c2ccccc2)CC[C@@]3(O)[C@H]1C5`, the Potency in test [1] is 11.2 µM (active). Further, the result in test [2], in [3], in [13] and in [15] was inactive. Further, the Potency entry in [4], in [6], in test [7], in test [8], in [9] and in test [10] was “inactive” each time. The Potency result in test [11], in test [12] and in test [14] was “inactive” in each case.

Consider `CN1CCc2cccc(Cl)c2CC1`, for which the Potency result in test [1], in test [4], in test [5], in test [6], in [7] and in [9] was “inactive” each time. For the same compound, the Potency result in [10], in [11], in test [12] and in test [14] was “inactive” in each case. Further, the result in [2], in test [3], in test [13] and in test [15] was inactive.

As to `CCN(CC)c1ncnc2c1ncn2[C@@H]1O[C@H](COP(=O)(O)OP(=O)(O)C(Br)(Br)P(=O)(O)O)[C@@H](O)[C@H]1O`, the Potency entry in test [1], in [4], in test [9] and in test [10] was “inactive” each time. In addition, the compound was called inactive in test [2] and in [3].

For the compound `CC(N)Cc1c[nH]c2ccc(O)cc12` (stereo not drawn), the Potency entry in test [1], in [4], in test [6], in test [17], in test [7] and in test [9] was “inactive” each time. Besides, the Potency result in [10], in [11], in [12], in test [14] and in test [16] was “inactive” in each case. Moreover, the outcome in [2], in [3] and in test [15] was inactive.

On to `Cc1o[nH]c(=O)c1CC(N)C(=O)O` (stereo not drawn), for which the Potency result in test [1], in test [4], in test [6], in test [7], in [8] and in test [9] was “inactive” throughout. Moreover, the Potency result in test [10], in test [11], in test [12], in test [14] and in test [16] was “inactive” in each case. Besides, the compound was classed as inactive in test [2], in test [3], in [13] and in test [15].

For the compound `CC(N)[C@H](O)c1ccc(O)c(O)c1` (stereo partly drawn), the Potency entry in test [1], in test [4], in test [6], in test [17], in test [9] and in test [10] was “inactive” each time. For the same compound, the Potency result in test [11], in test [12] and in test [14] was “inactive” each time. For the same compound, the compound was classed as inactive in [2], in test [3], in test [13] and in test [15]. Further, the Potency in test [16] is 5.36 µM (active).

`CCN(CCCl)Cc1ccccc1Br`: the Potency in test [1] is 10 µM (active). For the same compound, the outcome in [2] and in test [15] was inactive. Further, the Potency entry in test [4], in [17], in test [7], in test [8], in test [9] and in test [10] was “inactive” each time. For the same compound, the Potency result in test [11], in [12], in test [14] and in test [16] was “inactive” each time.
